Experimental data taken from PubChem BioAssay (NCATS).
Results filed as inconclusive are left out. The source made the active and inactive calls. Unless noted, calls follow the shape of the dose curve; as a rule, active = well fitted curve in the direction sought with a large enough effect; inconclusive = small, poorly fitted or top-dose-only effect, or another doubt; inactive = no such curve, though single readings can be large; an effect the other way counts as inactive or inconclusive.

Experiments:
[1] = target: Lysosomal acid glucosylceramidase (Homo sapiens) (UniProt P04062); assay: Glucocerebrosidase-p2 (AID 348; in the data active = potency below about 10 µM; also: potency is read from the fitted curve at half-maximal effect); conditions: purified GBA, blue fluorogenic substrate, 40 min
Chain of Lysosomal acid glucosylceramidase (Homo sapiens) (P04062 whole entry, looked up): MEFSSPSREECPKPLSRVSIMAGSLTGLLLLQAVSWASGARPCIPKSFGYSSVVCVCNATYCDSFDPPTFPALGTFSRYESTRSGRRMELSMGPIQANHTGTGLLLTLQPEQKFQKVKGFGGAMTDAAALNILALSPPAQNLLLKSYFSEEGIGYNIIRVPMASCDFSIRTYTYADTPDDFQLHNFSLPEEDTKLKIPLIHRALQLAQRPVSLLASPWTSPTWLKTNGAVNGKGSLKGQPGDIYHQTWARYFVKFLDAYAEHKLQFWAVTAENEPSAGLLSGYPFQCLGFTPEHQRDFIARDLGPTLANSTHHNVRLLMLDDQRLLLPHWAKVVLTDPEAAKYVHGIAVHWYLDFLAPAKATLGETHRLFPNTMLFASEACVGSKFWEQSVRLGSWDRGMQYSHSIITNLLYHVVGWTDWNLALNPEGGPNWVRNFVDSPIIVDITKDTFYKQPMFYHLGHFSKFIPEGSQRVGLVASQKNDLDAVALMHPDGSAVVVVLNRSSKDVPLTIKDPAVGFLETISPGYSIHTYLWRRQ
Outline: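 Normal human glucocerebrosidase (0.2 nM) with blue fluorogenic substrate (80 uM final) in citrate/phosphate pH 5.9 with 10mM sodium taurocholate, 0.01% tween-20; 40 min RT, NaOH/glycine stop; fluorescence Ex 365/Em 440; AC50 from a titration from 0.6 nM upwards.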

[2] = AP1 Signaling Pathway (AID 357; active = well fitted curve in either direction with a large enough effect, not every such curve was filed as active;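 also: ME-180 reporter cells stimulated with EGF at its EC50 level; % is scaled to controls: 0 for no effect and ±100 for the full control effect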); conditions: ME-180 AP-1-bla reporter, EGF-induced, beta-lactamase ratio, 5 h; at 7.69 µM (top of the series) unless noted
Outline: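 Cells are seeded overnight, exposed to compound titrations and an EC50 level of EGF for 5 hours at 37 °C, then loaded with CCF4 dye for 2.5 hours. Beta-lactamase activity under the AP-1 element is read as a blue/green ratio.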

[3] = target: Cytochrome P450 1A2 (Homo sapiens) (UniProt P05177); assay: p450-cyp1a2 (AID 410; calls by dose curve; also: potency is read from the fitted curve at half-maximal effect); conditions: recombinant CYP1A2, luciferin-ME demethylation, luminescence; series mostly up to 57 µM
Chain of Cytochrome P450 1A2 (Homo sapiens) (P05177 whole entry, looked up): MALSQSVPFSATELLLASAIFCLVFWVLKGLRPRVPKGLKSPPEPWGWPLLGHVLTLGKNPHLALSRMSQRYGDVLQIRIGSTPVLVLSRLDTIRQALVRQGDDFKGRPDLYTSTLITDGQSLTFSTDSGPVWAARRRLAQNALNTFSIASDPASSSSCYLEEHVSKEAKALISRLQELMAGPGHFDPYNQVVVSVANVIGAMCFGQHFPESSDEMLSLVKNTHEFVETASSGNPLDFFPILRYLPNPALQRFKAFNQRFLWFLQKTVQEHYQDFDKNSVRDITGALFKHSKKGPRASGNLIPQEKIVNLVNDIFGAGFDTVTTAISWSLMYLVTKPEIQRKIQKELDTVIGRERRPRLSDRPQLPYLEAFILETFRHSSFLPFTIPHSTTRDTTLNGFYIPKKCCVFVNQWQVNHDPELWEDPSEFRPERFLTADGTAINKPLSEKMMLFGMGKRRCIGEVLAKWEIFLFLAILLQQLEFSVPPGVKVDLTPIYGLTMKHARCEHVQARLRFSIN
Outline: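 O-Demethylation of luciferin 6' methyl ether by human CYP1A2 is monitored as luciferase luminescence. Substrate sits at Km (100uM); enzyme is 20nM. Values are scaled to 57 uM furafylline as maximal inhibition.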

[4] = NFAT Signaling Pathway (AID 444; active = well fitted curve in either direction with a large enough effect, not every such curve was filed as active;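 also: carbachol stimulus at about its EC50 of 1 µM final; % is scaled to controls: 0 for no effect and ±100 for the full control effect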); conditions: Jurkat NFAT-bla M1, carbachol, beta-lactamase ratio, 5 h; at 7.69 µM (top of the series) unless noted
Outline: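 Jurkat cells carrying an NFAT-driven β-lactamase reporter and co-transfected muscarinic M1 receptor were treated with compound plus carbachol (1 uM final, an EC50 level) for 5 h at 37 °C. CCF4 loading followed for 1 h at RT; 460/530 nm ratio gave %activity.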

[5] = target: Glucocorticoid receptor (Homo sapiens) (UniProt P04150); assay: GR-GFP Redistribution (AID 450;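 active = compounds whose dose series gives a full or clear partial fitted curve of increased nuclear translocation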; also: potency is read from the fitted curve at half-maximal effect); conditions: U2OS GR-GFP nuclear translocation, laser cytometry, 2 h
Chain of Glucocorticoid receptor (Homo sapiens) (P04150 whole entry, looked up, the tested form may be a part): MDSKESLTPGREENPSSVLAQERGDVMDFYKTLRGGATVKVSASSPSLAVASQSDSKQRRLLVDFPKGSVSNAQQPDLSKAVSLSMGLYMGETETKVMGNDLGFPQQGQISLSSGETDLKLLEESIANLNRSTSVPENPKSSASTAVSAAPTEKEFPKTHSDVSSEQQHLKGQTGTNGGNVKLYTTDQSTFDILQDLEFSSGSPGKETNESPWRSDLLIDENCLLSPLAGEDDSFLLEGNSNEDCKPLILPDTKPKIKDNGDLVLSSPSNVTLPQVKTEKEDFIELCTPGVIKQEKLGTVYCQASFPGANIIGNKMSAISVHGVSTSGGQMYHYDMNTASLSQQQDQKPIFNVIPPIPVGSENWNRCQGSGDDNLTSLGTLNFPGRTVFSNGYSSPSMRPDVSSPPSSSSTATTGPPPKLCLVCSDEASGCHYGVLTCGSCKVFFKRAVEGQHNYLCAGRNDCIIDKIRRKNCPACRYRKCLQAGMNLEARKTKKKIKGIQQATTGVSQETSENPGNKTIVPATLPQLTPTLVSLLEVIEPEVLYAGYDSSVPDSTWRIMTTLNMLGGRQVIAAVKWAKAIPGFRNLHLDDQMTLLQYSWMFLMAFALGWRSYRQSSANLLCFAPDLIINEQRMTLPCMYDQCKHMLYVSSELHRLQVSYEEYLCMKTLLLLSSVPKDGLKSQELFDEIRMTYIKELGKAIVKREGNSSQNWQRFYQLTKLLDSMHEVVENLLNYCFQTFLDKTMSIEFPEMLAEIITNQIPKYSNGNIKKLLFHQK

[6] = target: Glucocorticoid receptor (Homo sapiens) (UniProt P04150); assay: GR-EFC Redistribution (AID 451; calls by dose curve; also: potency is read from the fitted curve at half-maximal effect); conditions: CHO-K1 GR-EFC translocation, beta-gal luminescence, 2 h
Outline: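 CHO-K1 cells stably expressing nuclear-localized β-gal enzyme acceptor and GR fused C-terminally to the enzyme donor fragment; ligand-driven nuclear translocation restores β-gal by complementation. Compounds titrated up to 46 uM final, 2 h at 37 °C; luminescence read.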

[7] = target: Mitogen-activated protein kinase 10 (Mus musculus) (UniProt Q61831); assay: JNK3 AlphaScreen Assay (AID 530; active = well fitted curve in either direction with a large enough effect, not every such curve was filed as active;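 also: kinase came from lysate of stimulated human HepG2 cells; signal reports phosphorylation of biotinylated GST-cJun 1-79 at Ser73 with 10 µM ATP; % is scaled to controls: 0 for no effect and ±100 for the full control effect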); conditions: JNK3 lysate, c-Jun phosphorylation; series mostly up to 57.1 µM
Outline: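 Phosphorylation of biotinylated GST-cJun(1-79) at Ser73 is measured by AlphaScreen proximity luminescence. Enzyme is JNK3 in HepG2 lysates activated with interleukin-1beta and tumor necrosis factor alpha; ATP is 10 uM final.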

[8] = target: 3',5'-cyclic-AMP phosphodiesterase 4B (Homo sapiens) (UniProt Q07343); assay: qHTS Assay for Inhibitors of PDE-IV (AID 607; active = well fitted activation curve with a large enough effect in the main read-out, with a control signal flat, not every such curve was filed as active; also: % of control where 0% means no effect); conditions: HEK293 ACTOne CNG channel cells, membrane potential fluorescence; series mostly up to 22.9 µM
Chain of 3',5'-cyclic-AMP phosphodiesterase 4B (Homo sapiens) (Q07343 whole entry, looked up): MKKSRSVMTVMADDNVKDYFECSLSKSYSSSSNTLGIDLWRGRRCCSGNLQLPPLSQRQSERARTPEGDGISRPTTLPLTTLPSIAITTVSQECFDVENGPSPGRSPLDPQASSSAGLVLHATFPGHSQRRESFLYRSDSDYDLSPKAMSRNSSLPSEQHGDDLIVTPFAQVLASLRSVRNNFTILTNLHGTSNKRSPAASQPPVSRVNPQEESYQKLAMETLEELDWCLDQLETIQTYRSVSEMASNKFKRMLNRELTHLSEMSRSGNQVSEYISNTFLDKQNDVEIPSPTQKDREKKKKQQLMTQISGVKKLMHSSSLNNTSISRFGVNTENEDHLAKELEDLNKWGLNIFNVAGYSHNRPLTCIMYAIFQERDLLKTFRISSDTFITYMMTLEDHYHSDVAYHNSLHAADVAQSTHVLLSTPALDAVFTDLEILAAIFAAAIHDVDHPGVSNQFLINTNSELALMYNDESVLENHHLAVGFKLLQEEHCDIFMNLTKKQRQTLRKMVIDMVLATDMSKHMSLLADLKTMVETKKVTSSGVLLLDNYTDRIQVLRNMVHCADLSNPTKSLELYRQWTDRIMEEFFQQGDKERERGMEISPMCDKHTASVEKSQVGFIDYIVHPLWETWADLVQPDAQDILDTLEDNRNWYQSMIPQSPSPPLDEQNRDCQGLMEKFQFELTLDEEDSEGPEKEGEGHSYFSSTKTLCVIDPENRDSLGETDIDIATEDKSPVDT
Outline: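 The readout is membrane depolarisation from a cAMP-sensing CNG channel, detected with a potential dye at ex 535/em 590. Cells were HEK293-derived (endogenous PDE-IV) at 1000 cells/well, titrated up to 22.9 uM final.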

[9] = target: Cytochrome P450 3A4 (Homo sapiens) (UniProt P08684); assay: qHTS Assay for Activators of Cytochrome P450 3A4 (AID 885); conditions: recombinant CYP3A4, Luciferin-PPXE luminescence, 60 min; series mostly up to 57.1 µM; also: nearly all actives have a fitted effect of over 65% in size
Chain of Cytochrome P450 3A4 (Homo sapiens) (P08684 whole entry, looked up): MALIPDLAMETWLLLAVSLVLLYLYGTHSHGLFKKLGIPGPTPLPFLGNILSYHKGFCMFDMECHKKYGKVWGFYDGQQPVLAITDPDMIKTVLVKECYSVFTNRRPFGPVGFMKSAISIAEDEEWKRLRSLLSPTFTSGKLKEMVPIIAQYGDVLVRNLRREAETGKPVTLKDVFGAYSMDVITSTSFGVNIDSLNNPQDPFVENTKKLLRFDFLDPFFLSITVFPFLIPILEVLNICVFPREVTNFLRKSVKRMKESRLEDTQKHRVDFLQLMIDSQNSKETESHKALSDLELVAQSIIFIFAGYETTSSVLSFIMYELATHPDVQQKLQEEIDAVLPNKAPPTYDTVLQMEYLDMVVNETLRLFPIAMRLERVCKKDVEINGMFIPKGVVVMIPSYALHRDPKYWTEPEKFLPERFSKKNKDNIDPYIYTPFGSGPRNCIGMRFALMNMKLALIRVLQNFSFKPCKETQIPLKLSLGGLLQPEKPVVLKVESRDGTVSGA
Outline: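 Activators are scored by enhanced luminescence from CYP3A4 conversion of luciferin-PPXE (25uM, equal to KM) to luciferin, after 60 min at RT with an NADPH-regenerating system.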

[10] = qHTS Assay for Lipid Storage Modulators (AID 1519; calls by dose curve); conditions: Drosophila S3 cells, BODIPY lipid droplet/cell ratio, laser cytometry, cells loaded with oleic acid; for activity change, negative = inhibition: at 57.5 µM (top of the series)
Outline: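 Cells seeded at 5,000 per well were treated with compounds over a concentration series and loaded with oleic acid (400 uM, as added). Lipid droplet fluorescence (488 nm excitation, 500-530 nm channel) was read by laser-scanning cytometry and normalized to 20 uM Triacsin C.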

[11] = target: Dual specificity protein kinase CLK4 (Homo sapiens) (UniProt Q9HAZ1); assay: qHTS Assay for Inhibitors of CDC-like Kinase 4 (Kinase-Glo Assay) (AID 1770); conditions: recombinant Clk4, Kinase-Glo ATP depletion luminescence; series mostly up to 66.7 µM; also: nearly all actives have a fitted effect of over 65% in size; also: potency is read from the fitted curve at half-maximal effect
Chain of Dual specificity protein kinase CLK4 (Homo sapiens) (Q9HAZ1 whole entry, looked up): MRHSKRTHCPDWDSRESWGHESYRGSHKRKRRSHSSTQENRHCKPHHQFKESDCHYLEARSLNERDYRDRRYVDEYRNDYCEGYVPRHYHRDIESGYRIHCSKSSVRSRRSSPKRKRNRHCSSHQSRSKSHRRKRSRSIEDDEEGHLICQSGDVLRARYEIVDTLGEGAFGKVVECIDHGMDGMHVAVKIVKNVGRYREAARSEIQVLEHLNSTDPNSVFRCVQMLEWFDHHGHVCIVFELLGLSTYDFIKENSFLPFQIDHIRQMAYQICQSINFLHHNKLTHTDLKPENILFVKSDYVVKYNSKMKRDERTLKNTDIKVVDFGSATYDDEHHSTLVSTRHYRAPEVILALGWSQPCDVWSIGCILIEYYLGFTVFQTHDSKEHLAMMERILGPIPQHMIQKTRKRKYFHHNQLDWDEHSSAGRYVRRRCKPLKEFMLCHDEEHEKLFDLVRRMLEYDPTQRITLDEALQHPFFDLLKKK
Outline: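 Recombinant human Clk4 (25 nM) phosphorylated RS repeat peptide (100 uM) with 1 uM ATP in Tris pH 7.5/MgCl2/EGTA/DTT/Triton buffer for 4.5 h at room temperature. Residual ATP was quantified by Kinase-Glo luciferase luminescence.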

[12] = target: Dual specificity protein kinase CLK4 (Homo sapiens) (UniProt Q9HAZ1); assay: qHTS Assay for Inhibitors of CDC-like Kinase 4 (ADP-Glo Assay) (AID 1771); conditions: recombinant CLK4, ADP-Glo luminescence; series mostly up to 80 µM; also: nearly all actives have a fitted effect of over 70% in size; also: potency is read from the fitted curve at half-maximal effect
Outline: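 Compounds are pin-transferred onto substrate mix (100 uM RS peptide, 1 uM ATP), then 25 nM Clk4 is added. After 1 hr at room temperature, ADP-Glo reagent runs 45 min, detection reagent 30 min, then luminescence is read.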

[13] = target: Dual specificity protein kinase CLK4 (Homo sapiens) (UniProt Q9HAZ1); assay: qHTS Assay for Inhibitors of CDC-like Kinase 4 (ADP-FP Assay) (AID 1795); conditions: Transcreener ADP fluorescence polarization; series mostly up to 50 µM; also: nearly all actives have a fitted effect of over 60% in size; also: potency is read from the fitted curve at half-maximal effect
Outline: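 Recombinant human Clk4 (6.25 nM) phosphorylated RS repeat peptide (100 uM) with 1 uM ATP in Tris pH 7.5/MgCl2/EGTA/DTT/Triton buffer for one hour. ADP was quantified by Transcreener competitive fluorescence polarization against an ADP calibration curve.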

[14] = target: Ubiquitin carboxyl-terminal hydrolase 1 (Homo sapiens) (UniProt O94782); assay: Inhibitors of USP1/UAF1: Pilot qHTS (AID 504865); conditions: purified USP1/UAF1, Ub-rhodamine cleavage fluorescence; series mostly up to 54.9 µM;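 also: rhodamine fluorescence freed from ubiquitin-rhodamine substrate followed over time; top concentration of the series differs between compounds; % is scaled to controls: 0 for no effect and ±100 for the full control effect; nearly all actives have a fitted effect of over 35% in size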
Chain of Ubiquitin carboxyl-terminal hydrolase 1 (Homo sapiens) (O94782 whole entry, looked up): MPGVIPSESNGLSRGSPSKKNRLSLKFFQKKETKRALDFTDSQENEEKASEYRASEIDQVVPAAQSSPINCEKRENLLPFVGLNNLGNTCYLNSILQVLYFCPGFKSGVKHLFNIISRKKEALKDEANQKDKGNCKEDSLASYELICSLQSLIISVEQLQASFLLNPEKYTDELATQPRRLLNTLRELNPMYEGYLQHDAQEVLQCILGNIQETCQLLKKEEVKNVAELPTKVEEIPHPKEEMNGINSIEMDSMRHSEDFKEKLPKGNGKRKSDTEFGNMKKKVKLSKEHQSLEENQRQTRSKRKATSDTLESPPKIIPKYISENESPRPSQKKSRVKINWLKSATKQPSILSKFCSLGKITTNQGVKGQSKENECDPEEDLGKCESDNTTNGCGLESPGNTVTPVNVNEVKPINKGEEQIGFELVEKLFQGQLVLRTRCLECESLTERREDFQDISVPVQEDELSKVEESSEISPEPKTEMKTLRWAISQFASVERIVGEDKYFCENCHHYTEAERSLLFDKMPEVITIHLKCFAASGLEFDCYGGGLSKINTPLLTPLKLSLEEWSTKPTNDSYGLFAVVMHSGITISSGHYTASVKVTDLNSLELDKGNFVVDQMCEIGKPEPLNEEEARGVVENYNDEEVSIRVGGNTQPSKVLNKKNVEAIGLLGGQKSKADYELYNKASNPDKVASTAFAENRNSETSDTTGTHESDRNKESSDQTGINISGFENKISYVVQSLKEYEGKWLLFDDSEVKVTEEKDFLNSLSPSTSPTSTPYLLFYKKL
Outline: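 USP1/UAF1 complex (1nM) preincubated with compound 15 min at room temperature, then Ub-Rho substrate (150nM final) added. Fluorescence read kinetically at 480/540 nm, 6 reads every 60 seconds. Buffer: 50mM HEPES pH 7.8, 0.5mM EDTA, 0.1 mg/ml BSA, 1mM TCEP, 0.01% Tween-20.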

[15] = Primary qHTS for small molecule stabilizers of the endoplasmic reticulum resident proteome: Secreted ER Calcium Modulated Protein (SERCaMP) assay (AID 1508630); conditions: SH-SY5Y GLuc-SERCaMP (Gaussia luciferase released on ER calcium loss) secretion, thapsigargin, luminescence; series mostly up to 38.4 µM; also: % is scaled to controls: 0 for no effect and ±100 for the full control effect
Outline: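 The SH-SY5Y reporter protocol was run at 3 concentrations up to 38.3 uM (primary) or 11 concentrations (follow-up): 16 h compound, 100 nM thapsigargin for 4 h, then extracellular luciferase luminescence.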

[16] = Stat Signaling Pathway (AID 446; active = well fitted curve in either direction with a large enough effect, not every such curve was filed as active); conditions: ME-180 (cervical carcinoma) SIE beta-lactamase reporter, IL-6 stimulated, 5 h; at 7.69 µM (top of the series) unless noted
Outline: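 Emission at 460 and 530 nm (excitation 405 nm) reports SIE-controlled beta-lactamase in ME-180 cells. Cells received compound with 40 pM IL-6 for 5 hrs at 37 C; data scaled between 300 pM IL-6 and 125 nM JAK-inhibitor controls.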

[17] = target: Cytochrome P450 2C19 (Homo sapiens) (UniProt P33261); assay: qHTS Assay for Inhibitors and Substrates of Cytochrome P450 2C19 (AID 899); conditions: recombinant CYP2C19, luciferin-H EGE luminescence; series mostly up to 57.1 µM; also: nearly all actives have a fitted effect of over 60% in size; also: potency is read from the fitted curve at half-maximal effect
Chain of Cytochrome P450 2C19 (Homo sapiens) (P33261 whole entry, looked up): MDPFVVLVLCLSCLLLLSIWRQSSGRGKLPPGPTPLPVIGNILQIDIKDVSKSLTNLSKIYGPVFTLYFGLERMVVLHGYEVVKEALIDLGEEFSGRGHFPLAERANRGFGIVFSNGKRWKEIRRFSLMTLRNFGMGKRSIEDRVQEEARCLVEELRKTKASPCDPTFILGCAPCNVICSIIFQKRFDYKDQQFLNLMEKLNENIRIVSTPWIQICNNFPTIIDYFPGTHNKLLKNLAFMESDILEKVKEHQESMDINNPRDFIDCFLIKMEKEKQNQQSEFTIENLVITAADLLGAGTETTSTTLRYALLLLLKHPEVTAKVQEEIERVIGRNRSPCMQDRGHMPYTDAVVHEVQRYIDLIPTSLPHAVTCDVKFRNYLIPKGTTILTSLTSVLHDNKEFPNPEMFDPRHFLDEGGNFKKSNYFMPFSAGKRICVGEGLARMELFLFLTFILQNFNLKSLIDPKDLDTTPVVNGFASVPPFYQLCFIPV
Outline: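 In 50mM KPO4, the reaction held 5nM enzyme and KM-level (10uM) Luciferin-H EGE; it ran 60 min at 37C after NADPH regeneration and a 10 min compound preincubation. Luminescence values were scaled to 57uM ketoconazole as complete inhibition.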

[18] = target: Cytochrome P450 3A4 (Homo sapiens) (UniProt P08684); assay: qHTS Assay for Inhibitors and Substrates of Cytochrome P450 3A4 (AID 884); conditions: recombinant CYP3A4, Luciferin-PPXE luminescence; series mostly up to 57.1 µM; also: % is scaled to controls: 0 for no effect and ±100 for the full control effect; nearly all actives have a fitted effect of over 50% in size
Outline: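 Luminescent readout of luciferin produced by CYP3A4 (20 nM) dealkylation of Luciferin-PPXE, 25 uM (its KM). NADPH-driven reaction ran 60 min at RT after 10 min compound preincubation; data scaled to 57 uM ketoconazole as 100% inhibition.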

[19] = measured here: cell count channel max response
[20] = measured here: lipid channel max response

SMILES	Potency [1]	activity change, negative = inhibition [2]	Potency [3]	activity change, negative = inhibition [4]	Potency [5]	Potency [6]	outcome [7]	Potency [8]	Potency [9]	activity change, negative = inhibition [10]	max response [10, 19]	max response [10, 20]	Potency [11]	Potency [12]	Potency [13]	Potency [14]	Potency [15]	activity, negative = inhibition [16]	Potency [17]	Potency [18]
CN1CCN(c2ncc3nc(-c4cc(F)cc(F)c4)c(=O)n(C4CC4)c3n2)CC1	> 11.4 µM (inactive)	-8.53% (inactive)	15.8 µM (active)	-23.1% (inactive)	> 9.22 µM (inactive)	> 46 µM (inactive)	inactive	inactive	inactive	1.65% (inactive)	12.3%	12.5%	inactive	inactive	inactive	inactive	inactive	–	–	–
Cn1cc(-c2nc3cnc(N4CCOCC4)nc3n(C3CC3)c2=O)c2ccccc21	> 11.4 µM (inactive)	-18.1% (inactive)	3.16 µM (active)	-15.3% (inactive)	–	> 46 µM (inactive)	inactive	inactive	inactive	8.36% (inactive)	17.1%	23.9%	inactive	inactive	inactive	inactive	inactive	11.5% (inactive)	inactive	–
Cc1noc(C)c1-c1ccc2ncnc(N(C)C)c2c1	> 11.4 µM (inactive)	-2.75% (inactive)	0.631 µM (active)	–	> 46 µM (inactive)	> 46 µM (inactive)	inactive	inactive	–	3.59% (inactive)	19%	20.5%	7.08 µM (active)	4.47 µM (active)	2 µM (active)	–	inactive	-14.9% (inactive)	–	–
COc1ccc(-c2nc3cnc(N4CCN(C)CC4)nc3n(Cc3ccc(F)cc3)c2=O)cc1	> 11.4 µM (inactive)	99.5% [activator] (active)	10 µM (active)	113% [activator] (active)	> 9.22 µM (inactive)	–	–	–	–	0.278% (inactive)	11.6%	10.9%	inactive	inactive	inactive	inactive	inactive	–	–	inactive
Cc1nc2cncnc2n(Cc2ccccc2)c1=O	> 11.4 µM (inactive)	-13.3% (inactive)	12.6 µM (active)	-2.35% (inactive)	> 9.22 µM (inactive)	> 46 µM (inactive)	inactive	–	–	1.73% (inactive)	12.6%	8.3%	inactive	inactive	inactive	–	inactive	-15.3% (inactive)	0.158 µM (active)	–
O=c1cnc2cnc(N3CCOCC3)nc2n1CCc1ccccc1	> 11.4 µM (inactive)	-4.12% (inactive)	3.16 µM (active)	-13.2% (inactive)	> 9.22 µM (inactive)	–	inactive	–	inactive	3.67% (inactive)	1.44%	3.8%	7.08 µM (active)	7.94 µM (active)	8.91 µM (active)	–	inactive	-10.2% (inactive)	–	–
